Experimental data taken from PubChem BioAssay.
For part of these data: Entries with a potency or affinity are not part of this list. Calls of active or inactive are those of the source. Unless noted, the rule behind the calls is not given here.

Legend:
[1] = antimalarial activity against Dd2 strain (AID 2302;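 active = growth inhibition above 50% at the single 2 µM test dose, taken to imply half-maximal potency below 2 µM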;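 note: 0% = DMSO untreated growth and 100% = chloroquine plus artemisinin killed control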); conditions: P. falciparum Dd2 in RBCs, LDH growth readout, 72 h; at 2 µM; hits give high values
[2] = HepG2 cytotoxicity, primary screen, cytotoxicity control for P. falciparum antimalarial project, cell-based, ATP luminescence (AID 2303;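 active = inhibition above 50%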;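 note: 0% = DMSO wells and 100% = digitonin-killed cells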); conditions: HepG2 viability, 24-48 h, at 10 µM, hits give high values
[3] = target: L-lactate dehydrogenase (Plasmodium falciparum (isolate CDC / Honduras)) (UniProt Q27743); assay: PfLDH activity inhibition – cell lysate, 3D7 strain, counter-screen for P. falciparum growth inhibition project (AID 2304);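 note: 0% = vehicle and 100% = reference inhibitor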; conditions: P. falciparum 3D7 crude extract, LDH APAD/NBT absorbance; at 2 µM; hits give high values
L-lactate dehydrogenase (Plasmodium falciparum (isolate CDC / Honduras)), sequence (Q27743 whole entry, looked up): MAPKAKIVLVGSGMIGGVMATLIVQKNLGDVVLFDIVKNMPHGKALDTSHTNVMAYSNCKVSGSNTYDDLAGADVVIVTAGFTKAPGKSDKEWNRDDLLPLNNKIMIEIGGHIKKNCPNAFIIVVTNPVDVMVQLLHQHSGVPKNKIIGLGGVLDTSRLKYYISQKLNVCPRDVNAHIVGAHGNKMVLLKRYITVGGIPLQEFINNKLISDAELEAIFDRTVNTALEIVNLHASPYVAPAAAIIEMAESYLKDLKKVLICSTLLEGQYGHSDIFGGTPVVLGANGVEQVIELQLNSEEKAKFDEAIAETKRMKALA

[4] = inhibition of 3D7 malaria parasite growth – strain 3D7 (AID 2306);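 note: 0% = DMSO wells and 100% = chloroquine plus artemisinin control wells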; conditions: P. falciparum 3D7 erythrocytic growth, LDH absorbance, 72 h; at 2 µM; hits give high values
[5] = target: Calcium-dependent protein kinase 1 (Plasmodium falciparum (isolate 3D7)) (UniProt P62344); assay: PfCDPK1 kinase inhibitors, biochemical, TCAMS library (AID 1159585; cut-off not given, nearly all actives have IC50 up to about 0.98 µM;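 note: inhibitors leave more ATP so luminescence rises with inhibition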); conditions: recombinant PfCDPK1, Kinase-Glo ATP depletion luminescence
Calcium-dependent protein kinase 1 (Plasmodium falciparum (isolate 3D7)), sequence (P62344 whole entry, looked up): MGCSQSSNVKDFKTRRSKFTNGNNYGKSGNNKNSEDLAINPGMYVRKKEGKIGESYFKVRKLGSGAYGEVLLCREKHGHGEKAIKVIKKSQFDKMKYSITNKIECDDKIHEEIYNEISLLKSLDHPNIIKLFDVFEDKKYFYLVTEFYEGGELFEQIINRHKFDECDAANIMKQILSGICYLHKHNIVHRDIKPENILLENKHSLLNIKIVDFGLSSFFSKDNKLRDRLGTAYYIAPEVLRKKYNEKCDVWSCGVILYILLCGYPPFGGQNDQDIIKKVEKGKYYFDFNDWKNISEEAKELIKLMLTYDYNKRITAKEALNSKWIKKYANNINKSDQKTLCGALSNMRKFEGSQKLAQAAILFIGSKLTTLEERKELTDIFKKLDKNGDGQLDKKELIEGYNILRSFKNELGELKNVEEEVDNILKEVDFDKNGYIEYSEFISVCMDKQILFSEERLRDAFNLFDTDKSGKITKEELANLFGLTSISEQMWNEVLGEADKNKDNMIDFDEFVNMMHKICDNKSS

[6] = target: Plasmodium falciparum protein kinase 6 (PK6, PF3D7_1337100) (UniProt Q8IDW1); assay: PfPK6 kinase inhibitors, biochemical, TCAMS library (AID 1159586); conditions: recombinant PfPK6, Kinase-Glo ATP depletion luminescence
Plasmodium falciparum protein kinase 6 (PK6, PF3D7_1337100), sequence (Q8IDW1 1-305): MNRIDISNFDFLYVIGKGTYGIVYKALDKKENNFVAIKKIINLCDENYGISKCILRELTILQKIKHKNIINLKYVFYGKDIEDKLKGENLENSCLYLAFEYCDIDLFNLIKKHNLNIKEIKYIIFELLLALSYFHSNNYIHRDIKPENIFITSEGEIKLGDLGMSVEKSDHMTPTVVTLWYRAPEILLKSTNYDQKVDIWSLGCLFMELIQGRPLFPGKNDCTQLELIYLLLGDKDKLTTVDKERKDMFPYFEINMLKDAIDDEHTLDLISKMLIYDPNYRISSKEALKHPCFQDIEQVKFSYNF

[7] = target: Protein kinase 7 (PK7), Plasmodium falciparum 3D7 (PF3D7_0213400) (UniProt Q7YTF7); assay: inhibition of Plasmodium PK7 catalytic activity – biochemical, TCAMS antimalarial set, Kinase-Glo luminescence (AID 1159587); conditions: recombinant PfPK7, Kinase-Glo ATP depletion luminescence
Protein kinase 7 (PK7), Plasmodium falciparum 3D7 (PF3D7_0213400), sequence (Q7YTF7 1-343): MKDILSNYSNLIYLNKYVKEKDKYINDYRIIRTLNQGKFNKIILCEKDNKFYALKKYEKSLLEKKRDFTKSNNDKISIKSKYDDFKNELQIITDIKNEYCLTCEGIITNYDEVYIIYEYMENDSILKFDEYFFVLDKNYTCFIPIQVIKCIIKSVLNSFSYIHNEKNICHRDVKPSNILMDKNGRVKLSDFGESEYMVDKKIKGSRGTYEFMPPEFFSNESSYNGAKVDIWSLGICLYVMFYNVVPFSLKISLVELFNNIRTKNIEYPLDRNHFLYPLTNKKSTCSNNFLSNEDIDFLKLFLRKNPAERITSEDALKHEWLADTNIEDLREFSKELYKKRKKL

[8] = target: Calcium-dependent protein kinase 4 (Plasmodium falciparum (isolate 3D7)) (UniProt Q8IBS5); assay: PfCDPK4 kinase inhibitors, biochemical, TCAMS library (AID 1159588; cut-off not given, nearly all actives have IC50 up to about 0.91 µM); conditions: recombinant PfCDPK4, Kinase-Glo ATP depletion luminescence
Calcium-dependent protein kinase 4 (Plasmodium falciparum (isolate 3D7)), sequence (Q8IBS5 whole entry, looked up): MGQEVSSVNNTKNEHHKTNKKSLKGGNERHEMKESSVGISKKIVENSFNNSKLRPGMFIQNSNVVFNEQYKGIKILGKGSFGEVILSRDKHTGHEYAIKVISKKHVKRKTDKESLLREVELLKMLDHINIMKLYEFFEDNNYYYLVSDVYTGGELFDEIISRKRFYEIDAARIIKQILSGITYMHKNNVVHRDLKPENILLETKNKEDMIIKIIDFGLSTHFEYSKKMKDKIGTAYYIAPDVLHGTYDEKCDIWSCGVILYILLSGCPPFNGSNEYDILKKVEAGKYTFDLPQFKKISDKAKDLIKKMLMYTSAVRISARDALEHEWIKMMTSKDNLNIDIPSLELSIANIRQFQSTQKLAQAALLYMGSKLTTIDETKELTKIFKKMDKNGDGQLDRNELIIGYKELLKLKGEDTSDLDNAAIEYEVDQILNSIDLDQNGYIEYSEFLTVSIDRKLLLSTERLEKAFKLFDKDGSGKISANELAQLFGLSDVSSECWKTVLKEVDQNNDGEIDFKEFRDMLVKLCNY

COc1ccc2nc(C)cc(NN=Cc3cc(OC)c(OC)cc3OC)c2c1
inactive: inhibition [2] 1% | inhibition [3] 5% | outcome [5] | outcome [6] | outcome [7] | outcome [8]
active: growth inhibition [1] 56% | growth inhibition [4] 100%

Cc1ccc2c(=O)n(C)c(=O)n(C)c2n1
active: growth inhibition [4] 98%
inactive: growth inhibition [1] -3% | inhibition [2] 15% | inhibition [3] 4% | outcome [5] | outcome [6] | outcome [7] | outcome [8]

COc1ccc(C=NNc2nc3ccccc3[nH]2)cc1O
inactive: growth inhibition [1] 13% | inhibition [2] 15% | inhibition [3] 0% | outcome [5] | outcome [6] | outcome [7] | outcome [8]
active: growth inhibition [4] 95%

CNC(=O)c1cnc(Nc2ccc(OCC(O)CN(C)C)cc2)nc1Nc1cccc(OC(C)C)c1 (stereo unspecified)
inactive: inhibition [2] 21% | inhibition [3] 1% | outcome [5] | outcome [6] | outcome [7] | outcome [8]
active: growth inhibition [1] 100% | growth inhibition [4] 103%

NCCCN(Cc1ccc(Cl)c(Cl)c1)C(=O)Nc1ccc(Cl)c(Cl)c1
active: inhibition [2] 100% | growth inhibition [4] 93%
inactive: growth inhibition [1] 41% | inhibition [3] -2% | outcome [5] | outcome [6] | outcome [7] | outcome [8]

Cc1cc(NN=Cc2cccc([N+](=O)[O-])c2)c2ccccc2n1
active: growth inhibition [1] 98% | growth inhibition [4] 101%
inactive: inhibition [2] -9% | inhibition [3] 3% | outcome [5] | outcome [6] | outcome [7] | outcome [8]

COc1ccc(CN=C(N)Nc2nc(-c3ccc(OCCCn4ccnc4)cc3)cs2)cc1
active: growth inhibition [1] 67% | growth inhibition [4] 100%
inactive: inhibition [2] 15% | inhibition [3] -5% | outcome [5] | outcome [6] | outcome [7] | outcome [8]

O=C(c1ccco1)N1CCN(c2nc(-c3ccc(Cl)cc3)nc3ccccc23)CC1
inactive: inhibition [2] 13% | inhibition [3] 5% | outcome [5] | outcome [6] | outcome [7] | outcome [8]
active: growth inhibition [1] 91% | growth inhibition [4] 96%

CCCc1cc(=O)[nH]c(-n2nc(C)cc2NC(=O)CC(c2ccccc2)c2ccccc2)n1
inactive: inhibition [2] 39% | inhibition [3] 4% | outcome [5] | outcome [6] | outcome [7] | outcome [8]
active: growth inhibition [1] 88% | growth inhibition [4] 97%

CC(C)(C)OC(=O)N[C@@H](Cc1ccccc1)C(=O)Nc1cccc(-c2cccc(NC(=O)[C@H](Cc3ccccc3)NC(=O)OC(C)(C)C)c2)c1
active: growth inhibition [1] 97% | growth inhibition [4] 106%
inactive: inhibition [2] 10% | inhibition [3] 6% | outcome [5] | outcome [6] | outcome [7] | outcome [8]

Cc1cc(N)c2cc(NC(=O)/C=C/c3ccc([N+](=O)[O-])cc3)ccc2n1
active: growth inhibition [1] 80% | inhibition [2] 76% | growth inhibition [4] 100%
inactive: inhibition [3] -2% | outcome [5] | outcome [6] | outcome [7] | outcome [8]

N#Cc1ccc(N2C[C@@H](OCc3ccccc3)C[C@H]2C(=O)NCCC(c2ccccc2)c2ccccc2)c2ccccc12
inactive: inhibition [2] 11% | inhibition [3] -6% | outcome [5] | outcome [6] | outcome [7] | outcome [8]
active: growth inhibition [1] 96% | growth inhibition [4] 93%

Cc1[nH]c(C)c(-c2ccc(OCc3cccc(C(F)(F)F)c3)nc2)c(=O)c1Br
active: growth inhibition [1] 97% | growth inhibition [4] 99%
inactive: inhibition [2] 37% | inhibition [3] -2% | outcome [5] | outcome [6] | outcome [7] | outcome [8]

C=CCOC(=O)N1CCC(CNCc2cccc(-c3cccc(-c4nc5ccccc5[nH]4)c3)c2)C1 (stereo unspecified)
active: growth inhibition [4] 100%
inactive: growth inhibition [1] 46% | inhibition [2] 16% | inhibition [3] -3% | outcome [5] | outcome [6] | outcome [7] | outcome [8]

O=C(Nc1ccc(C(F)(F)F)cc1)c1cc(Br)cnc1NCCCn1ccnc1
inactive: inhibition [2] 32% | inhibition [3] 2% | outcome [5] | outcome [6] | outcome [7] | outcome [8]
active: growth inhibition [1] 98% | growth inhibition [4] 99%

Nc1c2c(nc3ccc(C(=O)Nc4cc(I)c(O)c(I)c4)cc13)CCCC2
inactive: inhibition [2] 14% | inhibition [3] 0% | outcome [5] | outcome [6] | outcome [7] | outcome [8]
active: growth inhibition [1] 64% | growth inhibition [4] 96%

Cc1cc(C)c(NC(=O)N[C@H]2CCN(CCCCCNC(=O)/C=C/c3ccc(Cl)c(Cl)c3)C2)c(C)c1
inactive: growth inhibition [1] 3% | inhibition [2] 12% | inhibition [3] -4% | outcome [5] | outcome [6] | outcome [7] | outcome [8]
active: growth inhibition [4] 91%

Cc1cc(N[C@@H](Cc2ccccc2)C(=O)NCCOc2ccccc2)nc(NCCc2ccc(F)cc2)n1
active: growth inhibition [1] 86% | growth inhibition [4] 99%
inactive: inhibition [2] 5% | inhibition [3] 1% | outcome [5] | outcome [6] | outcome [7] | outcome [8]

O=C(C=Cc1ccc(Cl)c(Cl)c1)NCCCCCN1CCCC(CCCNC(=O)c2cccs2)C1 (stereo unspecified)
inactive: growth inhibition [1] 0% | inhibition [2] 24% | inhibition [3] 1% | outcome [5] | outcome [6] | outcome [7] | outcome [8]
active: growth inhibition [4] 89%

Cc1nc(-c2nc(N3CCOCC3)ncc2-c2ccsc2)sc1C
inactive: inhibition [2] 5% | inhibition [3] -7% | outcome [5] | outcome [6] | outcome [7] | outcome [8]
active: growth inhibition [1] 75% | growth inhibition [4] 89%

Cc1[nH]c(C)c(-c2ccc(-c3ccccc3Cl)nc2)c(=O)c1Br
active: growth inhibition [1] 96% | growth inhibition [4] 97%
inactive: inhibition [2] -2% | inhibition [3] -5% | outcome [5] | outcome [6] | outcome [7] | outcome [8]

O=C(Nc1ccc(Cl)cc1)Nc1ccc2c(c1)N1CCN=C1S2
inactive: inhibition [2] 15% | inhibition [3] -1% | outcome [5] | outcome [6] | outcome [7] | outcome [8]
active: growth inhibition [1] 100% | growth inhibition [4] 99%

OC1(Cc2ccccc2)CCN(Cc2cccc(-c3c[nH]c4nc(NC5CCCC5)ncc34)c2)CC1
active: growth inhibition [4] 96%
inactive: growth inhibition [1] 35% | inhibition [2] 45% | inhibition [3] 4% | outcome [5] | outcome [6] | outcome [7] | outcome [8]

COCCNCc1cccc(-c2ccc3c(Nc4ccc(F)cc4Cl)ccnc3c2)c1
inactive: inhibition [2] 8% | inhibition [3] 3% | outcome [5] | outcome [6] | outcome [7] | outcome [8]
active: growth inhibition [1] 100% | growth inhibition [4] 103%

CCOC(=O)c1ccc(NC(=O)Nc2ccc(-c3ccc(-c4nc5ccccc5[nH]4)cc3)cc2)cc1
inactive: inhibition [2] 49% | inhibition [3] 0% | outcome [5] | outcome [6] | outcome [7] | outcome [8]
active: growth inhibition [1] 100% | growth inhibition [4] 101%

CO/C(=C/C=C/c1cc2cc(Cl)c(Cl)cc2[nH]1)C(=O)NC1CC(C)(C)N(C)C(C)(C)C1
inactive: inhibition [3] -12% | outcome [5] | outcome [6] | outcome [7] | outcome [8]
active: growth inhibition [1] 85% | inhibition [2] 58% | growth inhibition [4] 99%

CC(C)CNCc1ccc(-c2cccc(-c3nc4ccccc4[nH]3)c2)cc1
active: growth inhibition [1] 98% | inhibition [2] 53% | growth inhibition [4] 99%
inactive: inhibition [3] -5% | outcome [5] | outcome [6] | outcome [7] | outcome [8]

Clc1cc(Nc2ncnc3sc(C#C[C@H]4CCCN4)cc23)ccc1OCc1cccnc1Cl
inactive: inhibition [2] 9% | inhibition [3] -3% | outcome [5] | outcome [6] | outcome [7] | outcome [8]
active: growth inhibition [1] 93% | growth inhibition [4] 101%

COc1cccc(Nc2nccc(NCC(O)c3cccc(C(F)(F)F)c3)n2)c1 (stereo unspecified)
inactive: growth inhibition [1] 27% | inhibition [2] 6% | inhibition [3] -4% | outcome [5] | outcome [6] | outcome [7] | outcome [8]
active: growth inhibition [4] 96%

CCOc1ccc(-c2nonc2NC(=O)c2ccccc2)cc1OCC
inactive: inhibition [2] 6% | inhibition [3] 4% | outcome [5] | outcome [6] | outcome [7] | outcome [8]
active: growth inhibition [1] 100% | growth inhibition [4] 99%

COc1nc2c(N3CCN(CCNCc4ccc5c(n4)NC(=O)CS5)CC3)ccnc2cc1F
active: growth inhibition [1] 96% | growth inhibition [4] 101%
inactive: inhibition [2] 18% | inhibition [3] -6% | outcome [5] | outcome [6] | outcome [7] | outcome [8]

CCN(CC)CCCN(CCCN(CC)CC)c1cc(C)nc(Nc2ccc(Cl)cc2)n1
inactive: growth inhibition [1] 7% | inhibition [2] 11% | inhibition [3] 2% | outcome [5] | outcome [6] | outcome [7] | outcome [8]
active: growth inhibition [4] 101%

O=C(Nc1ccc(Br)cc1)c1cc(Br)ccc1NS(=O)(=O)c1ccc(C(F)(F)F)cc1
active: growth inhibition [1] 56% | inhibition [2] 53% | growth inhibition [4] 100%
inactive: inhibition [3] 2% | outcome [5] | outcome [6] | outcome [7] | outcome [8]

O=C(CCCCCNC(=O)c1ccc(O)c(-c2cccc(C(F)(F)F)c2)c1)NCCN1CCCCC1
inactive: growth inhibition [1] 0% | inhibition [2] -5% | inhibition [3] 4% | outcome [5] | outcome [6] | outcome [7] | outcome [8]
active: growth inhibition [4] 99%

CC(=O)Nc1ccc(CN2CCC(NC(=O)c3ccc(-c4ccc(N(C)C)cc4)s3)CC2)cc1
inactive: inhibition [2] 20% | inhibition [3] -1% | outcome [5] | outcome [6] | outcome [7] | outcome [8]
active: growth inhibition [1] 57% | growth inhibition [4] 100%

Cc1ccc(-c2cnc(N)c3cc(-c4ccnc(N)n4)ccc23)cc1
active: growth inhibition [1] 94% | growth inhibition [4] 99%
inactive: inhibition [2] 41% | inhibition [3] -5% | outcome [5] | outcome [6] | outcome [7] | outcome [8]

CC(C)CN1CCCN(Cc2cccc(NC(=O)c3ccc(Cl)c(Cl)c3)c2)CC1
inactive: growth inhibition [1] 9% | inhibition [2] 10% | inhibition [3] 0% | outcome [5] | outcome [6] | outcome [7] | outcome [8]
active: growth inhibition [4] 91%

Nc1nccc(-c2ccc3c(-c4cccc(F)c4)cnc(N)c3c2)n1
inactive: growth inhibition [1] 44% | inhibition [2] 41% | inhibition [3] 5% | outcome [5] | outcome [6] | outcome [7] | outcome [8]
active: growth inhibition [4] 93%

COC(=O)c1noc(C)c1I
inactive: growth inhibition [1] 2% | inhibition [2] 5% | inhibition [3] -9% | outcome [5] | outcome [6] | outcome [7] | outcome [8]
active: growth inhibition [4] 99%

COc1ccc(-c2cc(C(=O)N[C@@H](CC3CCCCC3)C(=O)NCCN3CCCC3)ccc2O)cc1
active: growth inhibition [4] 90%
inactive: growth inhibition [1] 12% | inhibition [2] 12% | inhibition [3] 2% | outcome [5] | outcome [6] | outcome [7] | outcome [8]

O=C(Cc1n[nH]c(=O)c2ccccc12)Nc1cccc(C(=O)Nc2cccc(C(F)(F)F)c2)c1
inactive: inhibition [2] 0% | inhibition [3] -6% | outcome [5] | outcome [6] | outcome [7] | outcome [8]
active: growth inhibition [1] 90% | growth inhibition [4] 97%

O=[N+]([O-])c1ccc(-c2ccc(C=NNc3nc(Nc4ccccc4)nc(Nc4ccccc4)n3)o2)cc1
active: growth inhibition [4] 91%
inactive: growth inhibition [1] 12% | inhibition [2] -4% | inhibition [3] 1% | outcome [5] | outcome [6] | outcome [7] | outcome [8]
